Values joined by “and” are separate entries in the source; they are usually repeats but may differ in a detail not shown here. Identical values can stand only once.
Tested on: H9c2
Test: protection of cardiomyocytes from stress damage, SAR follow-up, cell-based, panel, H9c2 and HL-1, ATP luminescence, set 2 (AID 651871);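 also: cells exposed to stressor for 2 h before ATP readout; reference of the scale not given here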
Details: H9c2/HL-1 cardiomyocytes, 2-deoxyglucose stress, with 2-deoxyglucose; run 14, at 79 µM (top of the series)

SMILES | activity (protection/inhibition)
CCOC(=O)c1cccc(NC(=O)CNC(=O)c2cc(-c3cc(OC)c(OC)c(OC)c3)nc3ccccc23)c1 | 95.1%
COc1ccc2c(c1OC)C(=O)N1c3ccccc3C(=O)N(Cc3cccc(Cl)c3Cl)C21 (stereo not drawn) | 74.7% and 78.2% and -6.22%
COc1ccc2nc(-c3cc(OC)c(OC)c(OC)c3)cc(C(=O)NCC(=O)Nc3ccc(C(C)=O)cc3)c2c1 | 89.3%

Reference: PubChem BioAssay AID651871 (Sanford-Burnham Center for Chemical Genomics, 2012)
